Values joined by “and” are separate entries in the source; they are usually repeats but may differ in a detail not shown here. Equal values may be shown once. Records with an inconclusive call do not appear. A structure can be active in one record and inactive in another. Active and inactive are the calls of the source. Unless noted, the call rests on the fitted dose curve; in most records, active means well fitted curve in the direction sought with a large enough effect in the repeat runs; inconclusive means weak or mixed curves; inactive means no such curve, though single readings can be large; an effect the other way counts as inactive or inconclusive.

The nature of experiment [1]: A CellTox Green Cytotoxicity Assay to monitor cytotoxicity in HepG2 cells - 8 hour (AID 1224890). Further: nearly all actives have a fitted effect of over 45% in size. Further: potency means the concentration at half of the fitted maximal effect. The method, boiled down:
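HepG2 cells were seeded together with the CellTox Green dye at 600 cells/well, left 5 h at 37 C/5% CO2, then given compounds in DMSO. Fluorescence from dye bound to dead-cell DNA was read repeatedly over 40 h of treatment at 37 C.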

Experiment [2] in a line: qHTS assay to identify small molecule antagonists of the estrogen receptor alpha (ER-alpha) signaling pathway using the BG1 cell line in the presence of 0.1 nM 17-beta-estradiol - cell viability counter screen (AID 1259241). Further: nearly all actives have a fitted effect of over 40% in size. The method, boiled down:
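CellTiter-Fluor read (30 min, 37C) on ER-alpha/ERE-luc VM7Luc4E2 cells; 22 hr compound treatment; agonist 0.1 nM E2 final; same-well multiplex.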

Experiment [3] in a line: qHTS assay to identify small molecule antagonists of the androgen receptor (AR) signaling pathway using the MDA cell line in the presence of 0.5 nM R1881 - cell viability counter screen (AID 1259242). Further: nearly all actives have a fitted effect of over 45% in size. The method, boiled down: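 MDA-kb2 cells (human breast carcinoma, stably carrying MMTV-luciferase reporter) were exposed to compounds with 0.5 nM R1881 (final) for 16 hr at 37C, 0% CO2; viability then read as live-cell protease fluorescence (CellTiter-Fluor, 30 min) in the same wells.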

Experiment [4] in a line: qHTS assay to identify small molecule HDAC inhibitors (AID 1259364). Further: top concentration of the series differs between compounds; nearly all actives have a fitted effect of over 45% in size. The method, boiled down:
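Wild-type HCT-116 cells were plated overnight, exposed to compounds for 2 h at 37 °C, then given HDAC-Glo class I/II luminogenic reagent for 30 min at room temperature before luminescence was read.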

Experiment [5] in a line: qHTS assay to identify small molecule agonists of the sonic hedgehog signaling (Shh) pathway - cell viability counter screen (AID 1259366). Further: nearly all actives have a fitted effect of over 50% in size. Further: potency means the concentration at half of the fitted maximal effect. The method, boiled down: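 Fluorescence from CellTiter-Fluor reports live cells in this counter screen. NIH/3T3-derived Gli1-Luc reporter cells receive test compounds for 24hr at 37C; reagent goes in at 23hr.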
Experiment [6] can be described thus: qHTS assay to identify small molecule antagonists of the sonic hedgehog signaling (Shh) pathway - cell viability counter screen (AID 1259367). Further: nearly all actives have a fitted effect of over 55% in size. Further: potency means the concentration at half of the fitted maximal effect. The method, boiled down:
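NIH/3T3-derived Gli1-Luc reporter cells (2,000 per well) rested 4 hr at 37 C, then received DMSO compounds plus conditioned medium. After 23 hr of treatment, CellTiter-Fluor was added for 1 hr at 37C and fluorescence read.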

Experiment [7] is described as follows: qHTS assay to identify small molecule agonists of the sonic hedgehog signaling (Shh) pathway (AID 1259368; calls by dose curve; further: series mostly up to about 92 µM; nearly all actives have a fitted effect of over 15% in size). The method, boiled down: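 NIH/3T3-derived 3T3Gli1-Luc cells carrying a stably integrated Gli1 response element–firefly luciferase reporter were plated, left 4 hr at 37 C, then given compounds in DMSO for 24 hr. Luminescence was read 30 min after adding luciferase reagent.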

Experiment [8] is described as follows: qHTS assay to identify small molecule antagonists of the sonic hedgehog signaling (Shh) pathway (AID 1259369; calls by dose curve; further: nearly all actives have a fitted effect of over 45% in size; further: potency means the concentration at half of the fitted maximal effect). The method, boiled down: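 NIH/3T3-derived 3T3Gli1-Luc cells with stably integrated Gli1-Luc reporter were preincubated 4hr at 37 C, then given compounds in DMSO plus Shh conditioned medium and incubated 24hr. Firefly luciferase luminescence read after 30min reagent at room temperature.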

Experiment [9] deals with Estrogen receptor beta (Homo sapiens) (UniProt Q92731). The experiment can be described thus: qHTS assay to identify small molecule agonists of the estrogen receptor beta (ER-beta) signaling pathway (AID 1259377; active means well fitted activation curve with a large enough effect in the signal ratio in the repeat runs, not every such curve was filed as active; the % refers to the signal ratio). The method, boiled down: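 Screening used GripTite ER-beta-UAS-bla cells held in 2% charcoal-stripped FBS medium. After overnight (16 hr) compound incubation at 37C, beta-lactamase activity was detected with a FRET substrate by fluorescence.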
Sequence of Estrogen receptor beta (Homo sapiens) (Q92731 whole entry, looked up): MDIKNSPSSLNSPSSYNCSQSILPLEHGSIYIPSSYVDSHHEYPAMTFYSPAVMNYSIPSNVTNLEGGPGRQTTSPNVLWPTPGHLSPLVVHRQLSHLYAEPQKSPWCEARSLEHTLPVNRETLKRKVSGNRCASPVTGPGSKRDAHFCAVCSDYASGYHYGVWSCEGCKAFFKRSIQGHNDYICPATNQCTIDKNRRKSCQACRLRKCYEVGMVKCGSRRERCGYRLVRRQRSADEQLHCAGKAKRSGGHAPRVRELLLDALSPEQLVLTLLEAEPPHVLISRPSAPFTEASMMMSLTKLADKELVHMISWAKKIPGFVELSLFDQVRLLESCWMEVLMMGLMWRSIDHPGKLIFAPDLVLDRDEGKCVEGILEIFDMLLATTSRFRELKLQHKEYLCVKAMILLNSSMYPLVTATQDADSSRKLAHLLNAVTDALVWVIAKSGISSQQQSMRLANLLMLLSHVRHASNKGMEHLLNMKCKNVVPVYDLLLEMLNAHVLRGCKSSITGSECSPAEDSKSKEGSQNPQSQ

Experiment [10] shares this target. The experiment can be described thus: qHTS assay to identify small molecule antagonists of the estrogen receptor beta (ER-beta) signaling pathway (AID 1259378; active means well fitted inhibition curve with a large enough effect in the signal ratio in the repeat runs, not every such curve was filed as active; the % refers to the signal ratio). The method, boiled down:
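ER-beta-UAS-bla HEK293T (GripTite) cells in 2% charcoal-stripped FBS medium were preincubated 6 hr at 37C, dosed with compound, then stimulated with 1 nM E2 (final) for 16 hr; beta-lactamase reporter read by B/G FRET fluorescence after 2 hr substrate loading.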

Experiment [11] is described as follows: qHTS assay to identify small molecule agonists of the estrogen receptor beta (ER-beta) signaling pathway - cell viability counter screen (AID 1259380). Further: nearly all actives have a fitted effect of over 30% in size. Further: potency means the concentration at half of the fitted maximal effect. The method, boiled down: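 ER-beta-UAS-bla HEK293T cells in medium with 2% charcoal-stripped FBS were preincubated 6 hr at 37C, dosed with compound in DMSO for 16 hr, then after the bla read, CellTiter-Glo was added for 30 min at room temperature; luminescence recorded.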

Experiment [12] can be described thus: qHTS assay to identify small molecule antagonists of the estrogen receptor beta (ER-beta) signaling pathway - cell viability counter screen (AID 1259382). Further: nearly all actives have a fitted effect of over 55% in size. Further: potency means the concentration at half of the fitted maximal effect. The method, boiled down: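 ER-beta-UAS-bla HEK293T cells (2,000/well, 2% charcoal-stripped FBS) were pre-incubated 6 hr at 37C, then given compound plus 1nM final 17-beta-estradiol for 16 hr. Viability was read in the same wells by CellTiter-Glo luminescence after 30 min at room temperature.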

Experiment [13] is described as follows: qHTS assay to identify small molecule agonists or antagonists of the thyroid stimulating hormone receptor (TSHR) signaling pathway - wild type cell line counter screen (AID 1259384; calls by dose curve). The method, boiled down:
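Wild-type HEK293 cells were plated 18 h at 37 C/5% CO2, pin-dosed with compound plus Ro20-1724 medium, held 30 min at room temperature, then given cAMP-d2 and anti-cAMP-cryptate; fluorescence was read after 1 h. Fifteen concentrations, triplicate.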

Experiment [14] addresses Thyrotropin receptor (Homo sapiens) (UniProt P16473). Briefly: qHTS assay to identify small molecule antagonists of the thyroid stimulating hormone receptor (TSHR) signaling pathway (AID 1259385; calls by dose curve; further: nearly all actives have a fitted effect of over 20% in size). The method, boiled down:
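TSHR-HEK293 cells were plated and held 18 h at 37C/5% CO2, then given compound plus Ro20-1724 and stimulated with TSH at 1.5 ng/mL final. After 30 min at room temperature, cAMP was detected with cAMP-d2/anti-cAMP-cryptate (1 h) by fluorescence.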

Experiment [15] deals with Estrogen receptor (Homo sapiens) (UniProt P03372). Briefly: qHTS assay to identify small molecule antagonists of the estrogen receptor alpha (ER-alpha) signaling pathway using the BG1 cell line in the presence of 0.1 nM 17-beta-estradiol (AID 1259244). Further: nearly all actives have a fitted effect of over 50% in size. The method, boiled down: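 VM7Luc4E2 cells (endogenous full-length ER-alpha, stable 4xERE-luciferase) were grown 5 days in phenol red-free medium with charcoal-stripped FBS, then exposed 22 h at 37C to compounds plus 0.1 nM (final) 17beta-estradiol; ONE-Glo luminescence read-out.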
Sequence of Estrogen receptor (Homo sapiens) (P03372 whole entry, looked up): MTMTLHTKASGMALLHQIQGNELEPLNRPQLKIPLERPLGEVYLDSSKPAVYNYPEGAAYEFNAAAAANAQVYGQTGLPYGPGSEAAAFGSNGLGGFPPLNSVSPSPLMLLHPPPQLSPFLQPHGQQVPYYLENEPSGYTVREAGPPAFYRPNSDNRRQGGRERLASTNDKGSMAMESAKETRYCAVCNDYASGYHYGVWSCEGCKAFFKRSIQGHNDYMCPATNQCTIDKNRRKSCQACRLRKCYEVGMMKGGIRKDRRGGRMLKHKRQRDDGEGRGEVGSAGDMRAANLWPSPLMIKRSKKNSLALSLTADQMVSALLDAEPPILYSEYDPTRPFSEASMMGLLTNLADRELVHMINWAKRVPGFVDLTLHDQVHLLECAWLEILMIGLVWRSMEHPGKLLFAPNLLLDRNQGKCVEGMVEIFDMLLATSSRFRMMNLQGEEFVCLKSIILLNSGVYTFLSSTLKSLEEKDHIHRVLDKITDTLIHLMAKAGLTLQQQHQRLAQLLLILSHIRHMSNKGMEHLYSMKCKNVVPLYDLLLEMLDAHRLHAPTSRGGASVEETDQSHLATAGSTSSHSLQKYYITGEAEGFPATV

Experiment [16] is described as follows: qHTS assay to identify small molecule agonists of the androgen receptor (AR) signaling pathway in the presence of an antagonist - cell viability counter screen (AID 1259379). Further: series mostly up to about 92 µM; nearly all actives have a fitted effect of over 25% in size. The method, boiled down:
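MDA-kb2 human breast carcinoma cells (stable MMTV-luciferase, AR/GR responsive) were seeded 3,000 cells/well, pre-incubated 5 hr at 37C without CO2, then given 3.0uM nilutamide and compounds at 15 concentrations for 16 hr. Viability was read by CellTiter-Fluor fluorescence.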

Experiment [17] deals with Estrogen receptor (Homo sapiens) (UniProt P03372). Briefly: qHTS assay to identify small molecule agonists of the estrogen receptor alpha (ER-alpha) signaling pathway in the presence of an antagonist (AID 1259383; calls by dose curve; further: top concentration of the series differs between compounds; nearly all actives have a fitted effect of over 15% in size). The method, boiled down:
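VM7Luc4E2 cells (endogenous full-length ER-alpha, 4×ERE-luciferase) were precultured 5 days in phenol red-free medium with 10% charcoal-stripped FBS, given 10.0nM ICI-182,780 (final), then treated with compounds at 15 concentrations for 22hr at 37C; luminescence read with ONE-Glo.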

The nature of experiment [18]: qHTS assay to identify small molecule HDAC inhibitors - cell viability counter screen (AID 1259365). Further: series mostly up to about 92 µM; nearly all actives have a fitted effect of over 50% in size. The method, boiled down:
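To flag cytotoxic hits, 1,500 wild-type HCT-116 cells per well, plated the day before, receive test compounds for 2hr at 37 C before CellTiter-Glo reagent and a luminescence read.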

A short description of experiment [19]: qHTS assay to identify small molecule phospholipidosis (PLD) inducers (AID 1259344; active means well fitted curve in the direction sought with a large enough effect; an effect the other way counts as inactive or inconclusive). The method, boiled down:
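HepG2 cells on collagen I, attached 4 h at 37 C, were co-treated with compound and LipidTOX Red dye for 24 h at 37 C, then fixed with paraformaldehyde plus Hoechst 33342 and imaged by high-content microscopy for phospholipid accumulation.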

Experiment [20] concerns the target Androgen receptor (Homo sapiens) (UniProt P10275). The experiment can be described thus: qHTS assay to identify small molecule antagonists of the androgen receptor (AR) signaling pathway using the MDA cell line in the presence of 0.5 nM R1881 (AID 1259243). Further: nearly all actives have a fitted effect of over 50% in size. The method, boiled down:
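MDA-kb2 human breast carcinoma cells carrying an MMTV-luciferase reporter (AR- and GR-responsive) were plated, rested 5 hr at 37C, dosed with compounds, then stimulated with 0.5 nM R1881 (final) for 16 hr; luminescence was read after ONE-Glo.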

Sequence of Androgen receptor (Homo sapiens) (P10275 whole entry, looked up): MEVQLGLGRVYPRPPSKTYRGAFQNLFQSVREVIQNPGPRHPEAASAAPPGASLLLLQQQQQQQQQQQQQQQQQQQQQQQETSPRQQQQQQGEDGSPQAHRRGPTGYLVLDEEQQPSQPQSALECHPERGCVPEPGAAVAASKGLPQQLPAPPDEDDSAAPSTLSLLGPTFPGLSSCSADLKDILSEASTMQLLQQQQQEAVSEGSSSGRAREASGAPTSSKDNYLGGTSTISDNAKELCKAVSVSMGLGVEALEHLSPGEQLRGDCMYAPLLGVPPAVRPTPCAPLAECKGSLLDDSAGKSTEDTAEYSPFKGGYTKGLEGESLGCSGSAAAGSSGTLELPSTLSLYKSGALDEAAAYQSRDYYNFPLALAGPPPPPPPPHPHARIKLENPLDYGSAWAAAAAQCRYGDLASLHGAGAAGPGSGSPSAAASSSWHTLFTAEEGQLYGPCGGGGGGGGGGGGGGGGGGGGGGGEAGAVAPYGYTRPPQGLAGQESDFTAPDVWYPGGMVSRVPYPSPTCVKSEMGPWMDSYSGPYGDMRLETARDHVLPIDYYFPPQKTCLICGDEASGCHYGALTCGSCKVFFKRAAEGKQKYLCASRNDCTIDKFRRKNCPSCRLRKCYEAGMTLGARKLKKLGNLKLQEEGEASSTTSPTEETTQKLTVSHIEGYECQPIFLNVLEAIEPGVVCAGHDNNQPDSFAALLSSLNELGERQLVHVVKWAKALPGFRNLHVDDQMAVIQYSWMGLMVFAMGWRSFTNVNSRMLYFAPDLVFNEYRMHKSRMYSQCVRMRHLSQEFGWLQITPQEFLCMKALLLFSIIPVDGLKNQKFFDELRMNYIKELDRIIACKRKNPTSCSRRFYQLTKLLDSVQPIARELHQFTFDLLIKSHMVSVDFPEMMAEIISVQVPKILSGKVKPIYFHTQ
Sequence of Thyrotropin receptor (Homo sapiens) (P16473 whole entry, looked up): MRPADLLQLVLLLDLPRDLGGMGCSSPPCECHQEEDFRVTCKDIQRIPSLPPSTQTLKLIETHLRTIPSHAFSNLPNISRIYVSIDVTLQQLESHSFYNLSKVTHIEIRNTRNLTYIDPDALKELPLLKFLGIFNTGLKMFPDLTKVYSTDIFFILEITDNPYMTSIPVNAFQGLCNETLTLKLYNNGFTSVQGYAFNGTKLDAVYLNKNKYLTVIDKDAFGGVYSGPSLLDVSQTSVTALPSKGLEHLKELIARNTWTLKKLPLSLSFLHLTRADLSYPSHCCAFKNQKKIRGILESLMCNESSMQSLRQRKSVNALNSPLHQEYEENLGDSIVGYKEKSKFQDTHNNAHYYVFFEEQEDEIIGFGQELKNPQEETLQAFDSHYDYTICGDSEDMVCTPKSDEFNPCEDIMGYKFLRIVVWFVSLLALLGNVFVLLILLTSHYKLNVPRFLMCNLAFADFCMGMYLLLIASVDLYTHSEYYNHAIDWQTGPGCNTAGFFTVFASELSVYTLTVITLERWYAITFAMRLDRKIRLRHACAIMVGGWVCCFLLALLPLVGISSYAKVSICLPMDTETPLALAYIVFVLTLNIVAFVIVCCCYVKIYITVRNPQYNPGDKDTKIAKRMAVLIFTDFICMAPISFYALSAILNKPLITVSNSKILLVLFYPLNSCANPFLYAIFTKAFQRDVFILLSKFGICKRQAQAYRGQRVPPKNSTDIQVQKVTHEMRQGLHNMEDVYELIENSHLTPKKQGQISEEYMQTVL

As for `CN(C)c1cccc(O)c1`, the Potency result in experiment [1] is “inactive and 54.9 µM (active)”. Further, the Potency result in experiment [2], in experiment [3], in experiment [4], in experiment [5], in [6] and in [8] was “inactive” each time. In addition, the Potency entry in experiment [9], in [10], in experiment [11] and in [12] was “inactive” throughout. The compound was classed as inactive in experiment [7], in experiment [13] and in [14].

On to `C=C(C)C(=O)OCCC[Si](OC)(OC)OC`, for which the Potency result in [1], in [2], in experiment [3], in experiment [15], in experiment [4] and in experiment [5] was “inactive” in each case. For the same compound, the Potency result in experiment [6], in experiment [8], in experiment [9], in [10], in experiment [16] and in [11] was “inactive” in each case. In addition, the Potency result in experiment [12] and in experiment [17] was “inactive” throughout. Moreover, the outcome in experiment [7], in [13] and in experiment [14] was inactive.

For the compound `CCCCC(CC)COC(C)=O` (stereo unspecified), the Potency result in [1], in experiment [2], in experiment [3], in experiment [4], in experiment [5] and in experiment [6] was “inactive” throughout. The Potency result in experiment [8], in experiment [9], in experiment [10], in experiment [11] and in [12] was “inactive” in each case. Besides, the compound was called inactive in experiment [18], in experiment [7], in experiment [13] and in experiment [14].

With `CCOC(=O)[C@H](CCc1ccccc1)N[C@@H](C)C(=O)N1Cc2ccccc2C[C@H]1C(=O)O`, the Potency result in [1], in [3], in experiment [15], in experiment [4], in experiment [5] and in experiment [9] was “inactive” each time. For the same compound, the Potency entry in [10], in experiment [11], in [12] and in experiment [17] was “inactive” throughout. For the same compound, the result in experiment [19], in [18] and in [7] was inactive. Also, the Potency entry in experiment [8] is “inactive and 16.8 µM (active)”.

Turning to `CCCCCCCCCCCCN`, the Potency entry in experiment [1] was “inactive and 24.5 µM (active)”; in experiment [5], 27.3 µM (active) and inactive; in experiment [11], “inactive and 30.6 µM (active)”; in experiment [12], 54.5 µM (active) and inactive. Further, the Potency entry in [2], in experiment [3], in [4], in experiment [6], in [8] and in experiment [16] was “inactive” in each case. Also, the result in experiment [18], in experiment [7], in experiment [13] and in experiment [14] was inactive.

Turning to `Nc1nc2ncc(CNc3ccc(C(=O)N[C@@H](CCC(=O)O)C(=O)O)cc3)nc2c(=O)[nH]1`, the Potency result in [1], in [3], in experiment [4], in [5], in experiment [6] and in experiment [8] was “inactive” in each case. Moreover, the Potency result in [9], in [10], in experiment [16], in [11] and in experiment [12] was “inactive” in each case. For the same compound, the result in experiment [20], in [19], in [7], in [13] and in experiment [14] was inactive.

Turning to `C=CC(=O)OCCCCCCCC(C)C`, the Potency result in experiment [1], in [3], in experiment [15], in experiment [4], in experiment [5] and in experiment [6] was “inactive” each time. For the same compound, the Potency result in [8], in experiment [9], in experiment [10], in experiment [11], in [12] and in experiment [17] was “inactive” each time. Besides, the result in experiment [20], in [18], in [7], in experiment [13] and in experiment [14] was inactive.

`OC[C@@H](O)[C@H](O)[C@H](O)[C@@H](O)CO`: the Potency result in experiment [1], in experiment [3], in experiment [15], in experiment [4], in experiment [5] and in experiment [6] was “inactive” throughout. Besides, the Potency result in experiment [8], in experiment [11], in experiment [12] and in experiment [17] was “inactive” throughout. Further, the compound was called inactive in experiment [19], in [7], in experiment [13] and in [14].

`COC(=O)Nc1nc2ccc(Sc3ccccc3)cc2[nH]1`: the Potency result in [1], in experiment [2], in experiment [3], in experiment [4], in experiment [5] and in experiment [16] was “inactive” in each case. For the same compound, the Potency entry in [11] and in [12] was “inactive” in each case. Further, the compound was classed as inactive in experiment [19], in experiment [18], in experiment [7], in experiment [13] and in experiment [14]. The Potency in [6] was 8.63 µM (active); in [8] it was 1.93 µM (active) and 2.66 µM (active).

The record behind these values is PubChem BioAssay (Tox21).
